Data as given in PubChem BioAssay AID1159580 (chemical genetic matrix, 2015).
The whole screen tested about 5,500 compounds, of which about 2,000 (36%) were called active. Inconclusive results (about 18%) are left out. Rule as the data show it: active = normalized growth mostly below about 0.91 (no sharp cut-off); inconclusive = no clear call, values can overlap the other calls; inactive = mostly above about 0.92. This is one part of the list.

Assay: chemical genetic growth profiling, strain panel (AID 1159580);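 also: tested at 20 µM; growth read once vehicle control cultures reached saturation at 30 °C; 1 = growth at the plate median or of vehicle wells; lower values mean less growth of the strain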
Conditions: growth OD

Measured: normalized growth

COC(=O)[C@H]1[C@H]2C[C@H]3c4[nH]c5cc(OC)ccc5c4CCN3C[C@H]2C[C@@H](OC(=O)c2cc(OC)c(OC)c(OC)c2)[C@@H]1OC
inactive: S. cerevisiae deletion strains, locus YKL009W, strain mrt4, hits give low values 0.991 | S. cerevisiae deletion strains, locus YKL068W, hits give low values 0.995 | S. cerevisiae deletion strains, locus YKL085W, strain MDH1 (second series), hits give low values 1 | S. cerevisiae deletion strains, locus YKL085W, strain MDH1, hits give low values 1 | S. cerevisiae deletion strains, locus YKL160W, strain elf1, hits give low values 0.995 | S. cerevisiae deletion strains, locus YKR001C, strain vps1, hits give low values 1.01 | S. cerevisiae deletion strains, locus YKR026C, strain gcn3, hits give low values 0.994 | S. cerevisiae deletion strains, locus YKR091W, strain srl3, hits give low values 1.02 | S. cerevisiae deletion strains, locus YLL001W, strain dnm1, hits give low values 1.03 | S. cerevisiae deletion strains, locus YLL026W, hits give low values 1.02 | S. cerevisiae deletion strains, locus YLL041C, strain sdh2, hits give low values 1.01 | S. cerevisiae deletion strains, locus YLR027C, strain aat2, hits give low values 1.01 | S. cerevisiae deletion strains, locus YLR039C, strain RIC1, hits give low values 0.971 | S. cerevisiae deletion strains, locus YLR058C, strain SHM2, hits give low values 0.992 | S. cerevisiae deletion strains, locus YLR102C, strain apc9, hits give low values 0.981 | S. cerevisiae deletion strains, locus YLR113W, strain HOG1, hits give low values 0.988 | S. cerevisiae deletion strains, locus YLR221C, strain rsa3, hits give low values 1 | S. cerevisiae deletion strains, locus YLR258W, strain gsy2, hits give low values 1.01 | S. cerevisiae deletion strains, locus YLR262C, strain YPT6 (second series), hits give low values 1 | S. cerevisiae deletion strains, locus YLR262C, strain YPT6, hits give low values 1 | S. cerevisiae deletion strains, locus YLR268W, strain sec22, hits give low values 0.987 | S. cerevisiae deletion strains, locus YLR320W, strain mms22, hits give low values 1.01 | S. cerevisiae deletion strains, locus YLR330W, strain CHS5, hits give low values 0.992 | S. cerevisiae deletion strains, locus YLR342W, strain FKS1 (second series), hits give low values 1.04 | S. cerevisiae deletion strains, locus YLR342W, strain FKS1, hits give low values 1.01 | S. cerevisiae deletion strains, locus YLR357W, strain rsc2, hits give low values 1 | S. cerevisiae deletion strains, locus YLR370C, strain arc18, hits give low values 1.01 | S. cerevisiae deletion strains, locus YLR371W, strain rom2, hits give low values 1 | S. cerevisiae deletion strains, locus YLR384C, strain iki3, hits give low values 0.998 | S. cerevisiae deletion strains, locus YLR418C, strain cdc73, hits give low values 0.998 | S. cerevisiae deletion strains, locus YML016C, strain PPZ1, hits give low values 0.998 | S. cerevisiae deletion strains, locus YML032C, strain rad52, hits give low values 0.991 | S. cerevisiae deletion strains, locus YML120C, strain ndi1, hits give low values 1.01 | S. cerevisiae deletion strains, locus YML124C, strain tub3, hits give low values 1.01 | S. cerevisiae deletion strains, locus YMR058W, strain fet3, hits give low values 1.01 | S. cerevisiae deletion strains, locus YMR078C, strain ctf18, hits give low values 1 | S. cerevisiae deletion strains, locus YMR125W, strain sto1, hits give low values 1.02 | S. cerevisiae deletion strains, locus YMR129W, hits give low values 0.999 | S. cerevisiae deletion strains, locus YMR205C, strain PFK2, hits give low values 1.02 | S. cerevisiae deletion strains, locus YMR223W, strain ubp8, hits give low values 1.02 | S. cerevisiae deletion strains, locus YMR231W, strain pep5, hits give low values 1.01 | S. cerevisiae deletion strains, locus YMR263W, strain SAP30, hits give low values 0.98 | S. cerevisiae deletion strains, locus YMR307W, strain GAS1, hits give low values 1.16 | S. cerevisiae deletion strains, locus YNL067W, strain RPL9B, hits give low values 0.961 | S. cerevisiae deletion strains, locus YNL071W, strain lat1, hits give low values 1.02 | S. cerevisiae deletion strains, locus YNL128W, strain TEP1, hits give low values 0.954 | S. cerevisiae deletion strains, locus YNL153C, strain GIM3, hits give low values 0.99 | S. cerevisiae deletion strains, locus YNL183C, strain NPR1, hits give low values 0.909 | S. cerevisiae deletion strains, locus YNL209W, strain ssb2, hits give low values 1.01 | S. cerevisiae deletion strains, locus YNL233W, strain BNI4, hits give low values 0.981 | S. cerevisiae deletion strains, locus YNL248C, strain rpa49, hits give low values 1 | S. cerevisiae deletion strains, locus YNL250W, strain rad50, hits give low values 0.985 | S. cerevisiae deletion strains, locus YNL271C, strain bni1, hits give low values 1.02 | S. cerevisiae deletion strains, locus YNL298W, strain CLA4, hits give low values 0.996 | S. cerevisiae deletion strains, locus YNL307C, strain MCK1, hits give low values 0.987 | S. cerevisiae deletion strains, locus YNL322C, strain KRE1 (second series), hits give low values 1.01 | S. cerevisiae deletion strains, locus YNL322C, strain KRE1, hits give low values 1 | S. cerevisiae deletion strains, locus YNR049C, strain mso1, hits give low values 1.02 | S. cerevisiae deletion strains, locus YNR052C, strain pop2, hits give low values 0.995 | S. cerevisiae deletion strains, locus YOL012C, strain htz1 2.11 | S. cerevisiae deletion strains, locus YOL147C, strain pex11, hits give low values 0.984 | S. cerevisiae deletion strains, locus YOR001W, strain rrp6, hits give low values 1.01 | S. cerevisiae deletion strains, locus YOR061W, strain CKA2, hits give low values 0.998 | S. cerevisiae deletion strains, locus YOR069W, strain VPS5, hits give low values 1 | S. cerevisiae deletion strains, locus YOR070C, strain gyp1, hits give low values 1.02 | S. cerevisiae deletion strains, locus YOR080W, strain dia2, hits give low values 1.01 | S. cerevisiae deletion strains, locus YOR083W, strain WHI5, hits give low values 0.987 | S. cerevisiae deletion strains, locus YOR106W, strain vam3, hits give low values 1 | S. cerevisiae deletion strains, locus YOR136W, strain idh2, hits give low values 0.997 | S. cerevisiae deletion strains, locus YOR144C, strain elg1, hits give low values 1.01 | S. cerevisiae deletion strains, locus YOR184W, strain ser1, hits give low values 1.01 | S. cerevisiae deletion strains, locus YOR231W, strain MKK1, hits give low values 0.948 | S. cerevisiae deletion strains, locus YOR265W, strain rbl2, hits give low values 1.02 | S. cerevisiae deletion strains, locus YOR270C, strain vph1, hits give low values 1.08 | S. cerevisiae deletion strains, locus YOR290C, strain snf2, hits give low values 0.971 | S. cerevisiae deletion strains, locus YOR316C, strain cot1, hits give low values 0.989 | S. cerevisiae deletion strains, locus YPL051W, strain arl3, hits give low values 0.977 | S. cerevisiae deletion strains, locus YPL055C, strain LGE1, hits give low values 0.978 | S. cerevisiae deletion strains, locus YPL078C, strain atp4, hits give low values 1 | S. cerevisiae deletion strains, locus YPL106C, strain sse1, hits give low values 0.999 | S. cerevisiae deletion strains, locus YPL240C, strain hsp82, hits give low values 1.03 | S. cerevisiae deletion strains, locus YPL256C, strain CLN2, hits give low values 0.977 | S. cerevisiae deletion strains, locus YPR119W, strain clb2, hits give low values 0.994 | S. cerevisiae deletion strains, locus YPR141C, strain kar3, hits give low values 1.01 | S. cerevisiae deletion strains, locus YPR163C, strain tif3, hits give low values 0.989 | S. cerevisiae deletion strains, locus YPR167C, strain met16, hits give low values 0.998 | S. cerevisiae deletion strains, strain wtn01, hits give low values 0.992 | S. cerevisiae strains, strain wild type, hits give low values 1
